The values below come from PubChem BioAssay.

Structures are written as SMILES. A number with no mark means an inactive call. For part of these data: Potency and affinity values are given separately. Calls of active or inactive are those of the source. Unless noted, how the calls were made is not given here.

A short description of assay [1]: antimalarial activity against Dd2 strain (AID 2302;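 active means growth inhibition above 50% at the single 2 µM test dose, taken to imply half-maximal potency below 2 µM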;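 further: 0% = DMSO untreated growth and 100% = chloroquine plus artemisinin killed control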). The settings on record: P. falciparum Dd2 in RBCs, LDH growth readout, 72 h; at 2 µM; stronger effect = higher value.
Assay [2] is described as follows: HepG2 cytotoxicity, primary screen, cytotoxicity control for P. falciparum antimalarial project, cell-based, ATP luminescence (AID 2303;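 active means inhibition above 50%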;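 further: 0% = DMSO wells and 100% = digitonin-killed cells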). To be noted: HepG2 viability, 24-48 h, at 10 µM, stronger effect = higher value.
The target in assay [3] is L-lactate dehydrogenase (Plasmodium falciparum (isolate CDC / Honduras)) (UniProt Q27743). Description: PfLDH activity inhibition – cell lysate, 3D7 strain, counter-screen for P. falciparum growth inhibition project (AID 2304).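 Further: 0% = vehicle and 100% = reference inhibitor.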 To be noted: P. falciparum 3D7 crude extract, LDH APAD/NBT absorbance; at 2 µM; stronger effect = higher value.
Chain of L-lactate dehydrogenase (Plasmodium falciparum (isolate CDC / Honduras)) (Q27743 whole entry, looked up): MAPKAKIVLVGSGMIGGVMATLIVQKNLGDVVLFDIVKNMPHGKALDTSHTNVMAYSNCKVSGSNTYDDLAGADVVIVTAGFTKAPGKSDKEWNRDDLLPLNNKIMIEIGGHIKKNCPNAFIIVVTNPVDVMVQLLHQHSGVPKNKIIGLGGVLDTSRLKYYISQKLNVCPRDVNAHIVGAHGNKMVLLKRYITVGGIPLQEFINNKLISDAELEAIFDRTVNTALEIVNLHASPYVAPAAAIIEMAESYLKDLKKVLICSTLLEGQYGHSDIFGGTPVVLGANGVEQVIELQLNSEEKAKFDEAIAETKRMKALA
Assay [4] in a line: inhibition of 3D7 malaria parasite growth – strain 3D7 (AID 2306).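 Further: 0% = DMSO wells and 100% = chloroquine plus artemisinin control wells.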 The settings on record: P. falciparum 3D7 erythrocytic growth, LDH absorbance, 72 h; at 2 µM; stronger effect = higher value.
Assay [5] deals with Calcium-dependent protein kinase 1 (Plasmodium falciparum (isolate 3D7)) (UniProt P62344). The assay can be described thus: PfCDPK1 kinase inhibitors, biochemical, TCAMS library (AID 1159585; cut-off not given, nearly all actives have IC50 up to about 0.98 µM;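 further: inhibitors leave more ATP so luminescence rises with inhibition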). The settings on record: recombinant PfCDPK1, Kinase-Glo ATP depletion luminescence.
Chain of Calcium-dependent protein kinase 1 (Plasmodium falciparum (isolate 3D7)) (P62344 whole entry, looked up): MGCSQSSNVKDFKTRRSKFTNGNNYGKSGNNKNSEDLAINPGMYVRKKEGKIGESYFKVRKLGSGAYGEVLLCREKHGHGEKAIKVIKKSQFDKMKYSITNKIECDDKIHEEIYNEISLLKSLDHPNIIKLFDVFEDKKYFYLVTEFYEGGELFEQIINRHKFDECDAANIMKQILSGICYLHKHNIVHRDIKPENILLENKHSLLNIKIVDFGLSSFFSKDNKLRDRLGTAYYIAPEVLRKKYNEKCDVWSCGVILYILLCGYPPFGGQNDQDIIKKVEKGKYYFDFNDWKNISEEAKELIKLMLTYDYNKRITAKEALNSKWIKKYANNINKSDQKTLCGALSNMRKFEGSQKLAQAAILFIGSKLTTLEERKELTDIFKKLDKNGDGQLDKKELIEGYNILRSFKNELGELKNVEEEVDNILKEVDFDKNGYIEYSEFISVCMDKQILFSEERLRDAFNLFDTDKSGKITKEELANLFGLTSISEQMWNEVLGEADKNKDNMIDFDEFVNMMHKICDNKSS
In assay [6] the target is Plasmodium falciparum protein kinase 6 (PK6, PF3D7_1337100) (UniProt Q8IDW1). The assay can be described thus: PfPK6 kinase inhibitors, biochemical, TCAMS library (AID 1159586). The settings on record: recombinant PfPK6, Kinase-Glo ATP depletion luminescence. (In general: Kinase-Glo reads ATP consumption through a luciferase reaction.)
Chain of Plasmodium falciparum protein kinase 6 (PK6, PF3D7_1337100) (Q8IDW1 1-305): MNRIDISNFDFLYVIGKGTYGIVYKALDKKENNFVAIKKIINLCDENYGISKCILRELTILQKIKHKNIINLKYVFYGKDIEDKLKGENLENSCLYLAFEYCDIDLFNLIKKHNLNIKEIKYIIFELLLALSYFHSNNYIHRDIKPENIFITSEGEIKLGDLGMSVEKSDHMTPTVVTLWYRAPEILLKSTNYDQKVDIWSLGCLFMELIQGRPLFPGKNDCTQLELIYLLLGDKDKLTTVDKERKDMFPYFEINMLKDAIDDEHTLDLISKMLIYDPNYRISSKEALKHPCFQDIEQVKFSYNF
Assay [7] addresses Protein kinase 7 (PK7), Plasmodium falciparum 3D7 (PF3D7_0213400) (UniProt Q7YTF7). Description: inhibition of Plasmodium PK7 catalytic activity – biochemical, TCAMS antimalarial set, Kinase-Glo luminescence (AID 1159587). To be noted: recombinant PfPK7, Kinase-Glo ATP depletion luminescence.
The target of assay [8] is Calcium-dependent protein kinase 4 (Plasmodium falciparum (isolate 3D7)) (UniProt Q8IBS5). Description: PfCDPK4 kinase inhibitors, biochemical, TCAMS library (AID 1159588; cut-off not given, nearly all actives have IC50 up to about 0.91 µM). The settings on record: recombinant PfCDPK4, Kinase-Glo ATP depletion luminescence.
Chain of Calcium-dependent protein kinase 4 (Plasmodium falciparum (isolate 3D7)) (Q8IBS5 whole entry, looked up): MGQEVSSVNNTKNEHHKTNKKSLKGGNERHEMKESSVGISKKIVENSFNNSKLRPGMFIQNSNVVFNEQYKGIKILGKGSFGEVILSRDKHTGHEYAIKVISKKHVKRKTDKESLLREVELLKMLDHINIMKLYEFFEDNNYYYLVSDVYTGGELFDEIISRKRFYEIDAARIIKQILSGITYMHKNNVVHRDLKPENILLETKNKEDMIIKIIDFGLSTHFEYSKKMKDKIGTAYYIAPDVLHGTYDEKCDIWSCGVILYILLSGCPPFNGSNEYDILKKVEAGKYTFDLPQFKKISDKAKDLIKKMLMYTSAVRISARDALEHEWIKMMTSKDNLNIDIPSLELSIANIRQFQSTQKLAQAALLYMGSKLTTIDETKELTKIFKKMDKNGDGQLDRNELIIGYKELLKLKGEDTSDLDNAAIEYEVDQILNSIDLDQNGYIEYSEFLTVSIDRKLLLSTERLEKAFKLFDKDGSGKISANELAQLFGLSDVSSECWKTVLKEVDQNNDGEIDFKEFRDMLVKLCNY

Chain of Protein kinase 7 (PK7), Plasmodium falciparum 3D7 (PF3D7_0213400) (Q7YTF7 1-343): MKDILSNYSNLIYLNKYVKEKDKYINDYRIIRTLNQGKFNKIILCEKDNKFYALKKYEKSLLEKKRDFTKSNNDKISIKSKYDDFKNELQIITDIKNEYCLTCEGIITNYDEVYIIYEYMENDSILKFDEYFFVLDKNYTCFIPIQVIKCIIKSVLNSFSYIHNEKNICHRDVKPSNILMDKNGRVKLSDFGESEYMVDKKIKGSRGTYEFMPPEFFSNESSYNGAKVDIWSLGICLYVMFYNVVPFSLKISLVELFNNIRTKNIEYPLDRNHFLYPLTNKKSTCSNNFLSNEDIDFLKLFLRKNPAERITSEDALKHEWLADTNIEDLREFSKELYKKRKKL

Take `O=C(Nc1ccc2c(c1)CCN(C1CCC1)CC2)c1ccc(-n2ccnc2)cn1`: the growth inhibition in assay [1] was -1%; in assay [4], 92% (active). The inhibition in assay [2] was 8%; in assay [3], 0%. Besides, the result in assay [5], in assay [6], in assay [7] and in assay [8] was inactive.
Consider `N#Cc1ccc(-c2ccc3nc(N4CCCN(C5CCC5)CC4)ccc3c2)cc1`, for which the growth inhibition is 14% in assay [1] and 96% (active) in assay [4]. Besides, the inhibition in assay [2] was 36%; in assay [3] it was -2%. Besides, the outcome in assay [5], in assay [6], in assay [7] and in assay [8] was inactive.
Consider `Cc1cc(N[C@@H](CC(C)C)C(=O)NC2CCCC2)nc(NCc2ccccc2C)n1`, for which the growth inhibition in assay [1] was 44%; in assay [4] it was 98% (active). In addition, the values for the inhibition in assay [2] and in assay [3] were 2% and -3%, respectively. For the same compound, the result in assay [5], in assay [6], in assay [7] and in assay [8] was inactive.
With `O=C(N[C@H]1CCN(Cc2ccc(OCCCN3CCCCC3)cc2)C1)c1ccc(Oc2ccccc2)cc1`, the growth inhibition in assay [1] is 11%; in assay [4], 96% (active). In addition, the results for the inhibition in assay [2] and in assay [3] were 56% (active) and 6%, respectively. Further, the result in assay [5], in assay [6], in assay [7] and in assay [8] was inactive.
For `CCOc1c(OC)ccc2c1CCN(CCN1CCC(CNC(=O)c3ccc(-c4ccc(C#N)cc4)cc3)CC1)C2`, the figures for the growth inhibition in assay [1] and in assay [4] were 61% (active) and 92% (active), respectively. Moreover, the figures for the inhibition in assay [2] and in assay [3] were 45% and 7%, respectively. Further, the outcome in assay [5], in assay [6], in assay [7] and in assay [8] was inactive.
With `Cc1cc(NN=Cc2ccccc2Cl)c2cc(F)ccc2n1`, the results for the growth inhibition in assay [1] and in assay [4] were 4% and 101% (active), respectively. Besides, the inhibition in assay [2] is 5%; in assay [3], -2%. Moreover, the result in assay [5], in assay [6], in assay [7] and in assay [8] was inactive.
With `CCCC(C)C(=O)N1CCOC(COCc2cccc(C(F)(F)F)c2)(c2ccc(Cl)cc2)C1` (stereo not drawn), the values for the growth inhibition in assay [1] and in assay [4] were 91% (active) and 97% (active), respectively. Besides, the results for the inhibition in assay [2] and in assay [3] were 2% and 0%, respectively. Further, the result in assay [5], in assay [6], in assay [7] and in assay [8] was inactive.
As for `COc1cc2nc(N3CCC(CNC(=O)/C=C/c4ccccc4F)CC3)nc(N)c2cc1OC`, the growth inhibition was 88% (active) in assay [1] and 100% (active) in assay [4]. The results for the inhibition in assay [2] and in assay [3] were -4% and 5%, respectively. The result in assay [5], in assay [6], in assay [7] and in assay [8] was inactive.
For the compound `O=C(Nc1ccc(Cn2ncc(N3CCCNCC3)c(Cl)c2=O)cc1)Nc1cc(Cl)cc(Cl)c1`, the growth inhibition in assay [1] was 17%; in assay [4], 91% (active). Further, the inhibition in assay [2] and in assay [3] was 3% each time. Also, the outcome in assay [5], in assay [6], in assay [7] and in assay [8] was inactive.
Consider `Brc1ccccc1CNc1ccnc(NCCn2ccnc2)n1`, for which the growth inhibition in assay [1] was 33%; in assay [4] it was 99% (active). Further, the inhibition in assay [2] is 72% (active); in assay [3], 4%. Also, the result in assay [5], in assay [6], in assay [7] and in assay [8] was inactive.
For `COc1ccc2nc(N3CCN(C(=O)OC(C)(C)C)CC3)nc(NCCCc3ccccc3)c2c1`, the growth inhibition in assay [1] was 95% (active); in assay [4], 102% (active). The inhibition in assay [2] is 9%; in assay [3], -2%. The result in assay [5], in assay [6], in assay [7] and in assay [8] was inactive.
Regarding `CC1(C)N=C(N)N=C(N)N1OCCNCc1ccc(Cl)cc1`, the growth inhibition in assay [1] was -2%; in assay [4], 95% (active). The values for the inhibition in assay [2] and in assay [3] were 5% and -5%, respectively. Also, the result in assay [5], in assay [6], in assay [7] and in assay [8] was inactive.
For the compound `CC1(C)N=C(N)N=C(N)N1OCCc1ccc(N)cc1`, the growth inhibition in assay [1] is 95% (active); in assay [4] it was 93% (active). The inhibition in assay [2] was 65% (active); in assay [3], -6%. Also, the outcome in assay [5], in assay [6], in assay [7] and in assay [8] was inactive.
As for `OCc1c(Cl)cc(Cl)cc1CNCCCNc1nc2ccccc2[nH]1`, the growth inhibition is 2% in assay [1] and 102% (active) in assay [4]. Further, the inhibition is -6% in assay [2] and -2% in assay [3]. For the same compound, the result in assay [5], in assay [6], in assay [7] and in assay [8] was inactive.
As to `CCOc1ccc2nc(C)cc(NN=Cc3ccccc3)c2c1`, the growth inhibition is 8% in assay [1] and 96% (active) in assay [4]. For the same compound, the figures for the inhibition in assay [2] and in assay [3] were 5% and -3%, respectively. The result in assay [5], in assay [6], in assay [7] and in assay [8] was inactive.
`COc1nc2c(CCN3CC[C@H](NCc4cc(C#N)c5c(c4)CCO5)[C@H](O)C3)ccnc2cc1F`: the growth inhibition in assay [1] is 71% (active); in assay [4], 99% (active). The inhibition in assay [2] is 31%; in assay [3], -9%. In addition, the result in assay [5], in assay [6], in assay [7] and in assay [8] was inactive.
Take `O=C(/C=C/c1ccc(Cl)c(Cl)c1)NCCCCCN1CCC(NC(=O)NCCc2ccccc2)CC1`: the values for the growth inhibition in assay [1] and in assay [4] were 7% and 100% (active), respectively. Moreover, the results for the inhibition in assay [2] and in assay [3] were 23% and 2%, respectively. In addition, the result in assay [5], in assay [6], in assay [7] and in assay [8] was inactive.
With `COc1ccc(S(=O)(=O)NCCCC2CCN(CCCCCNC(=O)C=Cc3ccc(Cl)c(Cl)c3)CC2)cc1`, the growth inhibition in assay [1] is 12%; in assay [4], 85% (active). The inhibition was 24% in assay [2] and 0% in assay [3]. The outcome in assay [5], in assay [6], in assay [7] and in assay [8] was inactive.
Consider `Oc1c(C(Nc2nc3ccccc3s2)c2ccc(OC(F)F)cc2)ccc2cccnc12` (stereo not drawn), for which the figures for the growth inhibition in assay [1] and in assay [4] were 85% (active) and 92% (active), respectively. The figures for the inhibition in assay [2] and in assay [3] were 62% (active) and 4%, respectively. Also, the outcome in assay [5], in assay [6], in assay [7] and in assay [8] was inactive.
Consider `O=C(/C=C/c1ccc(C(F)(F)F)cc1)NCCCCCN1CCCN(C(=O)Nc2ccc(F)c(Cl)c2)CC1`, for which the values for the growth inhibition in assay [1] and in assay [4] were 33% and 101% (active), respectively. For the same compound, the inhibition in assay [2] was 33%; in assay [3], 0%. In addition, the outcome in assay [5], in assay [6], in assay [7] and in assay [8] was inactive.
For `Cc1ccc(-c2ccc(NC(=O)N3CCc4cc(Br)c(N5CCN(C)CC5)cc43)cc2)cn1`, the growth inhibition was 16% in assay [1] and 80% (active) in assay [4]. Further, the inhibition is 86% (active) in assay [2] and -3% in assay [3]. The result in assay [5], in assay [6], in assay [7] and in assay [8] was inactive.

For orientation: inhibition means the drop in the measured response relative to a control, in per cent.
